This is an account of results in PubChem BioAssay.

For assay [1], the target named is Albumin (Bos taurus) (UniProt P02769). The assay can be described thus: compounds binding labelled BSA control protein – biochemical, small-molecule microarray, Alexa647 label, 635/667 nm fluorescence, artefact control for SMM control protein annotation, profiling panel (AID 1118).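 Note: score merges 667 nm emission intensity and signal-to-noise per printed compound spot.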 The note with it: BSA-A647 binding, fluorescence 635 nm, higher = more signal.
Assay [2] in a line: probe aXIP binding to arrayed compounds – biochemical, NeuroSMM set, 635/667 nm fluorescence, primary screen (AID 1119).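 Note: probe is the protein aXip251-270 applied at 1 µg/mL to compound-printed slides; binding of probe to printed compounds measured as 667 nm fluorescence plus signal to noise.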 The note with it: small-molecule microarray, higher = more signal, called active from +8 up or from −8 down.
Assay [3] can be described thus: probe aNOTCH3 binding on compound microarray – biochemical, small-molecule microarray, 635/667 nm fluorescence, primary screen (AID 1120).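 Note: probe is a biotin-tagged antibody raised against NOTCH3 rather than NOTCH3 protein; score merges spot fluorescence near 667 nm with spot signal to noise.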 The note with it: higher = more signal.
Assay [4] can be described thus: probe aNOTCH2 binding on compound microarray – biochemical, small-molecule microarray, 635/667 nm fluorescence, primary screen (AID 1121).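 Note: score merges feature fluorescence read at 667 nm with its signal to noise.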 The conditions noted are these: higher = more signal.
Assay [5] concerns the target Carbonic anhydrase 2 (Homo sapiens) (UniProt P00918). In words: compounds binding carbonic anhydrase 2 – biochemical, small-molecule microarray, Alexa647-labelled CAII, profiling panel (AID 1122). The note with it: CAII-A647 binding fluorescence, higher = more signal.
Assay [6] in a line: COS7 lysate on small-molecule microarray, probe aHis, 635 nm (AID 1123).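 Note: z-score combines 667nm fluorescence intensity with signal-to-noise per printed compound spot.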 The note with it: COS7 cell lysate, fluorescence, higher = more signal.
The nature of assay [7]: probe aLAP1 signal on lysate-treated microarray – cell lysate, small-molecule microarray, COS7 lysate, primary screen (AID 1124).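 Note: lysate comes from COS7 cells expressing LAP1 and is applied at 0.3 µg/mL; score merges spot fluorescence near 667 nm with signal-to-noise over triplicate slides.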 The conditions noted are these: probe aLAP1, fluorescence, higher = more signal.
The subject of assay [8] is Sam68 (KHDRBS1). The assay can be described thus: compounds binding KHDRBS1 protein – biochemical, small-molecule microarray, 635 nm fluorescence, primary screen (AID 1125).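 Note: score merges 667 nm channel intensity with signal to noise over triplicate slides.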 The conditions noted are these: higher = more signal.
For assay [9], the system named is Chordin-like protein 2 (CHRDL2). In words: compounds binding chordin-like 2 – biochemical, small-molecule microarray, 635 nm fluorescence, primary screen (AID 1126).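 Note: printed compound slides probed with Chrdl2 protein at 4 µg/mL for 1 h at 4 C; score merges 667 nm emission intensity with signal to noise over three replicate slides.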 The note with it: fluorescence 635 nm, higher = more signal.
Assay [10] deals with Concanavalin-A (Canavalia ensiformis) (UniProt P02866). In words: compounds binding concanavalin A lectin – biochemical, small-molecule microarray, Alexa647 label, 635 nm, artefact control for SMM control protein annotation, primary screen (AID 1127).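 Note: z combines 667 nm emission intensity with signal-to-noise across three replicate slides.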 The conditions noted are these: ConA-A647 binding fluorescence, higher = more signal.

Structures are written as SMILES. The source made the active and inactive calls.

Chain of Concanavalin-A (Canavalia ensiformis) (P02866 whole entry, looked up): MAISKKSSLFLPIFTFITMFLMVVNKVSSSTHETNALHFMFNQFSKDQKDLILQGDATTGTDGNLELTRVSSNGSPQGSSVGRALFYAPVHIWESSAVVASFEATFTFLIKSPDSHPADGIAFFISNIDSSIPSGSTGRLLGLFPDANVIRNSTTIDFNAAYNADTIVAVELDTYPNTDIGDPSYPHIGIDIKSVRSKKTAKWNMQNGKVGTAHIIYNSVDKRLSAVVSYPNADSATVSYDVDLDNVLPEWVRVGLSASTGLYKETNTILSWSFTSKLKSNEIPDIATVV
Chain of Albumin (Bos taurus) (P02769 whole entry, looked up): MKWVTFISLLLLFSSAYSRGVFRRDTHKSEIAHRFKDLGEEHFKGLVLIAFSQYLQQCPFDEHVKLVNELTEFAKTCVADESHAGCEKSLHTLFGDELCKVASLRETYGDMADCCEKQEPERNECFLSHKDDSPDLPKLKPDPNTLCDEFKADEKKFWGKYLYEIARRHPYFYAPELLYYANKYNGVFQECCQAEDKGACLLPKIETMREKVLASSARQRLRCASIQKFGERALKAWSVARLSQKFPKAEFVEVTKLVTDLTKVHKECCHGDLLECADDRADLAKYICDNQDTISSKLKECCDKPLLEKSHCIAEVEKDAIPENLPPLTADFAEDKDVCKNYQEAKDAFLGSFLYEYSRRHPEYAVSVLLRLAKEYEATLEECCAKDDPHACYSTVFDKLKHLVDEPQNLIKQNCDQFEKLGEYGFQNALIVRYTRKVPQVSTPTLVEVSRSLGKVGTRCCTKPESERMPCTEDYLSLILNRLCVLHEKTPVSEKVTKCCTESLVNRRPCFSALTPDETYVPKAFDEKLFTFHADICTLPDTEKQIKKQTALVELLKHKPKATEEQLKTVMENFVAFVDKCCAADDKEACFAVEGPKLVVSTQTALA

Take `C=CCC(OC(C)=O)[C@@H]1[C@@H](N(Cc2ccc(-c3ccccc3)cc2)C(=O)c2cccc3ccccc23)c2cc(OCCCO)ccc2N1C(=O)c1ccc2ccccc2c1` (stereo not given in full): the composite z-score in assay [1] is 0.002; in assay [3] it was -0.0377; in [4], -0.0368; in assay [5], 0.0991; in assay [6], 0.116; in assay [7], 0.0105. For the same compound, the results for the composite z-score in assay [8], in assay [9] and in assay [10] were 0.263, -0.52 and -0.31, respectively. In [2], the composite Z-score is -0.124 (inactive).

Turning to `COCCCNC(=O)[C@@]1(Sc2ccc(C)cc2)CC(=O)N(C2CCCCC2)[C@@H]1c1ccc(CO)cc1I`, the composite z-score is 0.68 in assay [1]; 0.145 in assay [3]; -0.0096 in assay [4]; 0.481 in assay [5]; 1.8 in assay [6]; 0.0839 in assay [7]. Besides, the composite z-score was 1.25 in [8], 0.818 in [9] and 1.07 in assay [10]. For the same compound, the composite Z-score in assay [2] was 0.441 (inactive).

`CC(C)C[C@H]1NC(=O)[C@@H](C)NC(=O)[C@@]23C(=O)N[C@@H](Cc4ccccc4)C2[C@H](C)[C@@]2(C)O[C@H]2C3/C=C/C/C=C\CNC1=O` (stereo not given in full): the composite z-score in [1] was 0.239; in [3] it was -0.189; in assay [4], -0.202; in [5] it was 0.686; in assay [6] it was 0.394; in assay [7] it was -0.0995. For the same compound, the composite z-score in assay [8] was 0.997; in assay [9], 0.831; in [10] it was 0.124. The composite Z-score in assay [2] was -0.162 (inactive).

As for `CC(C)C(=C=CC[C@@H](O)c1cccc(OCCO)c1)CCO`, the composite z-score in assay [1] was 0.161; in assay [3] it was 0.0996; in assay [4], -0.0519; in [5] it was 0.705; in [6], 0.502; in assay [7] it was 0.0157. For the same compound, the composite z-score in [8] is 0.0316; in assay [9] it was 0.55; in assay [10] it was -0.114. Further, in assay [2], the composite Z-score is -0.137 (inactive).

In the case of `CCCCC(=C=CC[C@H](O)c1ccc(OCCO)cc1)C[C@H](O)c1ccccn1`, the composite z-score in assay [1] is -0.273; in assay [3] it was 0.102; in assay [4] it was -0.0614; in assay [5], 0.562; in assay [6], 1.04; in assay [7] it was 0.967. The composite z-score in assay [8] worked out at 1.18; in assay [9], 0.0162; in [10], 0.544. The composite Z-score in assay [2] was 0.611 (inactive).

As to `[N-]=[N+]=NCc1ccccc1C[C@]1(C(=O)NCc2ccccc2)N=C(c2ccc(OCCCO)cc2)O[C@H]1c1ccccc1CN=[N+]=[N-]`, the composite z-score in assay [1] is 0.735; in assay [3], 0.192; in assay [4], 0.0522; in assay [5], 0.727; in assay [6], 2.67; in assay [7] it was 0.478. Moreover, the results for the composite z-score in [8], in [9] and in assay [10] were 0.839, -0.324 and 0.958, respectively. Also, the composite Z-score in assay [2] is 0.597 (inactive).

`CCCC=C(CCC)[C@@H](NC(=O)c1ccccc1)c1ccc(C(=O)OC)cc1`: the composite z-score in [1] was -0.122; in [3], 1.21; in [4], -0.166; in assay [5], 0.526; in assay [6], 1.77; in assay [7], 0.0914. For the same compound, the composite z-score in assay [8] was determined as 0.823; in assay [9], 0.308; in assay [10] it was 0.711. The composite Z-score in assay [2] was -0.222 (inactive).

As for `COc1cccc(C[C@H]2C[C@@H](CO[Si](C(C)C)(C(C)C)C(C)C)N3C(=O)[C@@]4(C(C)=O)O[C@@]23[C@@H]2C(=O)N(C)C(=O)[C@@H]24)c1`, the composite z-score in assay [1] was 0.166; in assay [3] it was -0.231; in [4] it was -0.118; in [5], 0.0137; in assay [6] it was 0.332; in assay [7] it was -0.316. The composite z-score turned out to be 0.984 in [8], 0.908 in [9] and 0.117 in [10]. In addition, in [2], the composite Z-score is 0.544 (inactive).

For `COC(=O)C1(CC(C)C)C=C2C(=C(C(C)C)C(=O)C2C)CN1` (stereo not given), the composite z-score in [1] was -0.597; in assay [3], -0.0043; in [4] it was -0.119; in assay [5], 0.539; in assay [6], 0.0678; in assay [7] it was -0.463. The composite z-score is -0.923 in [8], -0.699 in assay [9] and -2.07 in [10]. The composite Z-score in [2] is 0.116 (inactive).

Turning to `CC(C)C[C@@H]1NC(=O)[C@H]2C[C@@H](C(=O)NCCCCCCNC(=O)CS)[C@@H](c3ccc(O)cc3)N2C1=O`, the composite z-score was 0.291 in [1]; -0.0581 in assay [3]; 0.0018 in [4]; 0.665 in assay [5]; 1.73 in assay [6]; 0.0905 in [7]. Also, the composite z-score stood at 1.3 in [8], 0.986 in [9] and 1.11 in [10]. Also, the composite Z-score in assay [2] was 0.741 (inactive).

As to `CN(C)CCCCNC(=O)[C@H]1C[C@H]2C(=O)NCC(=O)N2[C@H]1c1cccc(OCCO)c1`, the composite z-score in [1] is -0.539; in assay [3] it was -0.179; in [4], -0.146; in [5] it was 0.655; in assay [6], 0.0949; in assay [7], -0.235. For the same compound, the values for the composite z-score in assay [8], in assay [9] and in assay [10] were -0.705, 0.281 and -0.408, respectively. For the same compound, the composite Z-score in assay [2] is 0.0388 (inactive).

Take `COC(=O)[C@@]1(CCS(=O)(=O)c2ccccc2)N=C(c2ccc(OCCCO)cc2)O[C@H]1c1ccccc1N=[N+]=[N-]`: the composite z-score in assay [1] is 0.827; in assay [3], 0.0237; in [4], 0.0196; in assay [5], 0.356; in [6] it was 2.92; in assay [7], 0.406. In addition, the figures for the composite z-score in [8], in assay [9] and in assay [10] were 1.3, 0.889 and 1.11, respectively. Besides, in assay [2], the composite Z-score is -0.0127 (inactive).

On to `COCCOC(=O)N1C(=O)[C@@]2(c3cc(C#CCCO)ccc31)[C@H](C(=O)N1CCc3cc(OC)c(OC)cc3C1)[C@H]1C(=O)O[C@H](c3ccccc3)[C@H](c3ccccc3)N1[C@@H]2c1ccccc1OCCO`, for which the composite z-score in assay [1] turned out to be 0.357; in [3], 0.285; in assay [4] it was 0.0401; in assay [5] it was 0.422; in [6] it was 1.2; in assay [7], 1.01. For the same compound, the results for the composite z-score in [8], in assay [9] and in assay [10] were 1.32, 0.855 and 1.13, respectively. Also, the composite Z-score in assay [2] was 0.471 (inactive).

Turning to `CN(C)C(=O)[C@]1(Cc2ccccc2CN=[N+]=[N-])N=C(c2ccc(OCCCO)cc2)O[C@@H]1c1ccccc1N=[N+]=[N-]`, the composite z-score in [1] was 0.873; in assay [3], -0.155; in assay [4], -0.153; in [5], 0.58; in assay [6], 2.68; in assay [7], -0.339. The composite z-score in assay [8] is 1.3; in [9], -0.534; in [10] it was 1.07. For the same compound, the composite Z-score in assay [2] was -0.118 (inactive).

As for `CC(c1ccccc1)C(O)C1C=CC2C(=O)N(c3ccccc3)C(=O)C2N1Nc1ccc(C#N)cc1` (stereo not given), the composite z-score in assay [1] was 0.976; in assay [3], 0.609; in [4], -0.0062; in assay [5] it was 0.6; in assay [6], 3.28; in [7] it was 0.359. The composite z-score in assay [8] was 1.34; in assay [9] it was -0.34; in [10], 1.15. In addition, in assay [2], the composite Z-score was -0.105 (inactive).

As to `CCCCC(=C=CC[C@@H](O)c1cccc(OCCO)c1)C[C@@H](O)COCc1ccccc1`, the composite z-score in assay [1] is 0.59; in assay [3] it was -0.158; in assay [4], -0.104; in [5] it was 0.441; in assay [6], 0.696; in assay [7], 0.117. In addition, the composite z-score is -0.121 in assay [8], -0.598 in [9] and -0.302 in [10]. In addition, the composite Z-score in assay [2] was 0.196 (inactive).

In the case of `COc1ccc(NC(=O)O[C@H]2[C@H](OC(=O)Nc3ccc4c(c3)OCO4)[C@H](OC(=O)Nc3ccc4c(c3)OCO4)[C@@H](OC)O[C@@H]2CO)cc1`, the composite z-score in [1] is -0.0357; in assay [3], 0.037; in assay [4], -0.117; in assay [5], 0.609; in assay [6] it was 1.36; in assay [7], 1.16. Moreover, the composite z-score in assay [8] came out at 1.26; in assay [9], 0.0872; in [10] it was 1.02. Also, the composite Z-score in assay [2] was -0.102 (inactive).
